This is an account of results in PubChem BioAssay AID504848 (National Center for Advancing Translational Sciences (NCATS), 2011).

Screen size: about 2,300 compounds; about 1,400 (61%) were called active. Another 29% or so got no clear call; they are omitted. So high a share suggests a set chosen from earlier hits. The list shows a part of the results. Values without a mark were called inactive. The call rests on the fitted dose curve; in most records, active means well fitted inhibition curve with a large enough effect; inconclusive means small, poorly fitted or top-dose-only effect, or effect the other way; inactive means no such curve, though single readings can be large or run the other way.
On the % scale 0 is the no-effect control and ±100 the full control effect; potency means the concentration at half of the fitted maximal effect.

The nature of this assay: Confirmation screen for delayed death inhibitors of the malarial parasite plastid, 96 hour incubation. Further: nearly all actives have a fitted effect of over 60% in size. To be noted: P. falciparum luciferase growth in erythrocytes; series mostly up to 28.7 µM; activity change, negative = inhibition: at the top concentration. The gist of the method: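 Two-generation (96 h, 37 C) exposure of P. falciparum carrying an integrated firefly luciferase reporter in erythrocytes, 0.1% parasitemia and 2% hematocrit final, Albumax-supplemented RPMI. Luminescence decrease measures growth inhibition.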
Regarding `Cc1cccc(CSc2cccc3cccnc23)c1`, the Potency was 12.6 µM (active).

For the compound `CC(=O)N1CCc2cc(S(=O)(=O)N3CC(C)CC(C)C3)ccc21` (stereo not drawn), the Potency was 8.91 µM (active). Take `O=[N+]([O-])c1ccc(C[n+]2cccc3c4ccccc4ccc32)cc1`: the Potency is 0.126 µM (active). As to `CCN(CC)C(=O)COc1coc(CN2CCN(c3ccccc3)CC2)cc1=O`, the Potency is 7.94 µM (active). With `CC1CCN(CCNC(=O)C2CCN(S(=O)(=O)c3cccc4nsnc34)CC2)CC1`, the Potency was 7.94 µM (active).

With `N#C/C(=C\C=C\c1ccccc1[N+](=O)[O-])C(=O)NC1CCCCC1`, the Potency was 5.01 µM (active).

With `O=C(Nc1ccc(F)cc1)c1ccc(CN2CCc3ccccc3C2)cc1`, the Potency is 12.6 µM (active). `COc1ccc(C(C)(C)C)cc1NC(=O)c1[nH]c(C)c(C(C)=O)c1C`: the Potency is 4.47 µM (active). As to `Cc1cc(=O)oc2ccc(OCC(=O)N3CCc4ccccc43)cc12`, the Potency was 6.31 µM (active). In the case of `Cc1ccccc1NC1=NCC(c2ccc([N+](=O)[O-])cc2)S1` (stereo not drawn), the Potency is 11.2 µM (active). Same read-out and setting: next, `CCOc1ccc(C2C3=C(Nc4nc(N)[nH]c(=O)c42)c2ccccc2C3=O)cc1` (stereo not drawn): 10 µM (active). As for `COc1ccc(C(=S)N2CCN(c3ccccc3C)CC2)cc1`, the Potency is 12.6 µM (active). With `CCN(CC)c1ccc(/C=N/Nc2nc3ccccc3[nH]2)cc1`, the Potency was 2.51 µM (active). Regarding `Cc1cc2nc3c(=O)[nH]c(=S)[nH]c3nc2cc1NC(=O)C(F)(F)F`, the Potency was 14.1 µM (active). Consider `Cc1ccc2c(c1)cc(C(=O)NCc1ccccc1)n2C`, for which the “activity change, negative = inhibition” value is 5.14%. `CCCc1c(NC(=O)Nc2ccc(F)cc2)cnn1-c1ccc(Cl)cc1`: the Potency was 10 µM (active). Still for that read-out and setting: next, `CC(C)c1[nH]nc2c1C(C1C=CCCC1)C(C#N)=C(N)O2` (stereo not drawn): 14.1 µM (active). On to `CC#CC#Cc1cccc(=O)o1`, for which the Potency is 3.98 µM (active). The same measure, in the same setting: next, `COc1ccc(NC(=O)Cc2ccc(Cl)cc2)cc1S(=O)(=O)N1CCCCC1`: 14.1 µM (active); `CCCn1cc(S(=O)(=O)c2ccc(Cl)cc2)c(=O)c2cc(OC)ccc21`: 11.2 µM (active). `O=C(NC(=S)Nc1nc(-c2ccccc2)cs1)c1cccnc1`: the Potency is 12.6 µM (active). Same read-out and setting: in the case of `CCOC(=O)N1C/C(=C\c2ccccc2)C(=O)/C(=C/c2ccccc2)C1` it was 4.47 µM (active); in that of `CCc1nc(SCC(=O)N2c3ccccc3CC2C)c2c(C)c(C)sc2n1` (stereo not drawn), 11.2 µM (active); in that of `CCOC(=O)CN1C(=O)/C(=C/c2c(F)cccc2Cl)Oc2ccccc21`, 12.6 µM (active). Regarding `COc1ccc(CCNC(=O)C(=O)NCC2OCCN2S(=O)(=O)c2ccc3c(c2)OCCO3)cc1OC` (stereo not drawn), the Potency is 11.2 µM (active).

As for `COc1ccc(-c2nc(N3CCN(C)CC3)sc2-c2ccc(OC)cc2)cc1`, the Potency was 12.6 µM (active).

With `O=C(OCC(=O)N1CCN(c2ccccc2)CC1)c1cc(Cl)ccc1[N+](=O)[O-]`, the “activity change, negative = inhibition” value was -16.5%. Consider `Cc1coc2cc3oc(=O)c(CCC(=O)NCCCn4ccnc4)c(C)c3cc12`, for which the Potency is 12.6 µM (active).

For `Cc1ccc(C)c(-c2nnc(OCC(=O)Nc3cc(C)on3)c3ccccc23)c1`, the Potency was 12.6 µM (active). Turning to `CCOC(=O)c1c(NC(=O)c2c(-c3ccccc3)noc2C)sc(C)c1-c1ccccc1`, the Potency is 5.01 µM (active). Turning to `O=C(c1ccccc1)c1nn(-c2ccc(Cl)cc2)c(=O)cc1C(F)(F)F`, the Potency was 12.6 µM (active).

Turning to `CC(=O)/C=C/c1ccccc1Oc1c(F)c(F)nc(F)c1F`, the Potency is 3.16 µM (active). The same measure, in the same setting: in the case of `COCCn1c(SC(C)C(=O)Nc2ncc(Cl)cc2Cl)nc2ccccc21` (stereo not drawn) it was 15.8 µM (active); in that of `CC(C)c1ccc(C(=O)Nc2nnc(S(=O)(=O)N3CCOCC3)s2)cc1`, 12.6 µM (active).

Regarding `CC(C)(C)c1cc(C(=O)NNc2cccc(Cl)c2)n(Cc2ccccc2)n1`, the Potency is 10 µM (active). For the compound `O=C(C[C@@H]1C/C=C\CC[C@@H](Cc2ccc(F)cc2)C(=O)OC[C@@H]2CCCN2C1=O)NCCO`, the Potency was 10 µM (active). For `Cc1cc(C(=O)OC(C)C(=O)Nc2nc(-c3ccccc3)cs2)c(C)o1` (stereo not drawn), the “activity change, negative = inhibition” value was -14.6%.

For `COc1ccccc1Nc1nnc(SCC(=O)N2CCCC2)s1`, the Potency was 2.51 µM (active). In the case of `CC1=Nc2cc(C(=O)N3CCCC3)ccc2Sc2c(C)ccc(C)c21`, the Potency was 3.16 µM (active). In the case of `COc1cccc(NC(C)C(=O)Nc2cc([N+](=O)[O-])ccc2Cl)c1` (stereo not drawn), the Potency was 3.16 µM (active). In the case of `O=C(CCl)Nc1c2c(nn1-c1ccccc1)CSC2`, the Potency is 2.24 µM (active). Take `Cc1ccc(NC(=O)CN2C(=O)S/C(=C\c3ccccn3)C2=O)cc1C`: the “activity change, negative = inhibition” value was -6.39%.

Consider `COc1ccc(C2CC(=O)C3=C(C2)Nc2ccccc2NC3c2coc3ccccc3c2=O)cc1OC` (stereo not drawn), for which the Potency is 1.12 µM (active). Consider `Cc1sc(NC(=O)c2c(F)cccc2F)nc1-c1ccccc1`, for which the “activity change, negative = inhibition” value was 6.15%. For `CN(CCCN1c2ccccc2CCc2ccccc21)CC(=O)c1ccc(Cl)cc1`, the Potency is 12.6 µM (active).

Consider `CCc1ccc(NC(=O)CN(c2cc(C)cc(C)c2)S(=O)(=O)c2c(C)[nH]c(=O)[nH]c2=O)cc1`, for which the Potency is 12.6 µM (active).

Take `CCCC(=O)N1CCN(c2ccc(NC(=O)c3ccc([N+](=O)[O-])o3)cc2)CC1`: the Potency is 6.31 µM (active).

Regarding `CCCc1c(CC)c(=N)c2ccccc2n1C`, the Potency is 0.0316 µM (active). On the same count and under the same terms, in the case of `CCOc1ccccc1NC(=O)NC1Cc2ccccc2C1` it was 12.6 µM (active). For the compound `CCCCNC(=O)c1onc(CSc2cccc3ccccc23)c1C(=O)O`, the “activity change, negative = inhibition” value is 9.71%. `COc1cc(/C=C2/CCC/C(=C\c3cc(O)c(OC)c(Cl)c3)C2=O)cc(Cl)c1O`: the Potency was 7.08 µM (active). The same measure, in the same setting: in the case of `Cc1ccc(S(=O)(=O)N2CCN(C(=O)CCc3c[nH]c4ccccc34)CC2)c(C)c1` it was 14.1 µM (active); in that of `CCCc1[nH]nc2c1C(c1cc(OC)ccc1F)C(C#N)=C(N)O2` (stereo not drawn), 3.55 µM (active). With `NC(=O)CC(NC(=O)Cc1ccc(Br)cc1)c1ccc(NC2CC3CCC2C3)c([N+](=O)[O-])c1` (stereo not drawn), the Potency was 12.6 µM (active). Regarding `CCc1ccc(NC2=CC(=O)C(=O)c3ccccc32)cc1`, the Potency was 0.447 µM (active).

As to `CCOC(=O)c1ccc(CNC(=O)c2cc(COc3ccccc3SC)on2)o1`, the “activity change, negative = inhibition” value is -8.32%. For `CC(=O)N(C)C1=C(N2CCOCC2)C(=O)c2ccccc2C1=O`, the Potency was 0.0355 µM (active).

In the case of `Cc1ccc(CNC(=O)COc2ccccc2-c2ccccc2)cc1`, the Potency was 11.2 µM (active).
